Measured values reported in ChEMBL document CHEMBL4513146, “CO-ADD screening of Karazin Kharkiv National University (Ukraine) compounds”.
Entries with a potency or affinity are not part of this list.

Tests used:
Staphylococcus aureus = conditions: Concentration 32 ug.mL-1;; ASSAY_TEST Inhibition of Bacterial Growth; detection method Absorption (OD600); MEDIA CAMHB; plate type 384well; NBS; CORNING #3640; time 18 hr
Escherichia coli = conditions: Concentration 32 ug.mL-1;; ASSAY_TEST Inhibition of Bacterial Growth; detection method Absorption (OD600); MEDIA CAMHB; plate type 384well; NBS; CORNING #3640; time 18 hr

SMILES | Inhibition (Staphylococcus aureus) [%] | Inhibition (Escherichia coli) [%]
CCOc1ccc(NC(=O)Cn2nc3ccc(-c4ccccc4)nn3c2=O)cc1 | 5.36 | -5.9
CCc1ccccc1Sc1nccn2c(=O)n(CC(=O)N3CCN(c4ccc(F)cc4)CC3)nc12 | 2.23 | -2.15
C=Cc1ccc(Cn2nc3c(=O)n(-c4cccc(Cl)c4C)ccn3c2=O)cc1 | -2.71 | -4.95
Cc1cc2nn(CC(=O)Nc3ccc(F)c(F)c3)c(=O)n2c(Nc2ccc(F)c(C)c2)n1 | 9.7 | -3.91
COc1cccc(Sc2nc3ccccc3n3c(=O)n(CC(=O)Nc4cccc(F)c4)nc23)c1 | 3.13 | -1.66
COc1ccc(C)cc1NC(=O)Cn1nc2c(N3CCSCC3)nc3ccccc3n2c1=O | 9.36 | 0.1
Cc1ccc(NC(=O)Cn2nc3c4cc(-c5ccc(Cl)cc5)nn4ccn3c2=O)cc1C | 10.49 | 3.51
O=C(CSc1nnc2c(=O)n(-c3ccc(F)c(F)c3)ccn12)c1c[nH]c2ccccc12 | 13.28 | -5.88
O=C(CSc1nc2ccccc2n2cnnc12)Nc1ccc2c(c1)OCO2 | 4.59 | -3.46
COc1cc(OC)c(NC(=O)Cn2nc3c4c5c(sc4ncn3c2=O)CC(C)CC5)cc1Cl (centres undefined) | 7.09 | 1.97
O=C(Cn1nc2c(Sc3cccc(F)c3)nccn2c1=O)Nc1ccc(F)c(Cl)c1 | -0.79 | -15.42
O=c1c2sccc2n2c(=O)n(Cc3c(F)cccc3Cl)nc2n1Cc1cccs1 | 6.51 | 0.39
